Our source for the activity change, negative = inhibition values is PubChem BioAssay AID1259415 (National Center for Advancing Translational Sciences (NCATS), 2018).

About 18,000 (4.4%) of roughly 410,000 compounds were called active. Another 7% or so got no clear call; they are omitted. This excerpt belongs to a sample that is enriched for actives. A number with no mark means an inactive call. No stated cut-off is given here; in the data, active means activity change below about -60%; inconclusive means no clear call, values can overlap the other calls; inactive means above about -39%.
On the % scale 0 is the no-effect control and ±100 the full control effect.

The nature of the test: qHTS Assay for inhibitors of the human cytomegalovirus (HCMV). The conditions noted are these: HFF cells, HCMV-luciferase reporter, 72 h; at 57.5 µM; stronger effect = lower value. Summed up:
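Inhibition of viral replication was scored as loss of reporter luminescence in HFFs infected with HCMV-luciferase (MOI 1 PFU/cell) for 72 h; compounds tested at 2 doses, normalized to buffer and Salinomycin controls.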
(In general: In qHTS, concentration-response curves come from the screen itself.)
Turning to `Cc1cc(C)c(C)c(S(=O)(=O)Nc2cccnc2)c1C`, the activity change, negative = inhibition is -18.7%.

Regarding `O=C(NCCc1ccccc1)c1cnc2sc(N3CCCC3)nn2c1=O`, the activity change, negative = inhibition is -22.6%.

For `O=C(/C=C/c1cccc([N+](=O)[O-])c1)NCCSCc1ccco1`, the activity change, negative = inhibition is -19.7%.

With `COc1cc(C(CC(=O)NCCC(C)C)N2Cc3ccccc3C2=O)cc(OC)c1OC` (stereo not given), the activity change, negative = inhibition was 22.7%.

With `COc1cc(C2NC(=O)NC(c3ccccc3)=C2C(C)=O)c(Br)cc1OCC(N)=O` (stereo not given), the activity change, negative = inhibition was -0.681%.

With `COc1ccc(Cn2cc(C(=O)c3ccc(C)cc3)c(=O)c3cc(OC)c(OC)cc32)cc1`, the activity change, negative = inhibition was -22.1%.

Take `CCN(CCCNC(=O)c1cc(Nc2ccc(OC)cc2)nc2ccccc12)c1cccc(C)c1`: the activity change, negative = inhibition was -61.5% (active).

Consider `Cc1ccccc1-c1nc(SCC(=O)N(C)c2ccccc2)c2c(=O)n(C)c(=O)n(C)c2n1`, for which the activity change, negative = inhibition was 27.2%.

`CSc1ncccc1C(=O)N1CCCC(CCC(=O)NCc2ccccc2F)C1` (stereo not given): the activity change, negative = inhibition is -1.95%.

Consider `CC(C)(CSc1nncn1/N=C/c1ccco1)NS(=O)(=O)c1ccc(Cl)cc1`, for which the activity change, negative = inhibition was -28.3%.

With `Cc1nc2ccc(S(=O)(=O)N(CC(=O)Nc3ccc(F)cc3)Cc3ccccc3)cc2s1`, the activity change, negative = inhibition was -20.3%.

As for `CC(C)c1ccc(O)c(CN2CCN(c3ccccc3)CC2)c1`, the activity change, negative = inhibition is 12.7%.

Turning to `O=[N+]([O-])c1ccc(N2CCN(c3ccc(F)cc3)CC2)cn1`, the activity change, negative = inhibition was -16.4%.

Regarding `Cc1ccc(CNS(=O)(=O)c2ccc(-c3cc(C(F)(F)F)on3)s2)cc1`, the activity change, negative = inhibition is 87.2%.

`CC(=O)Nc1ccc(Nc2c3ccccc3nc3ccccc23)cc1`: the activity change, negative = inhibition was -99.6% (active).

Turning to `Cc1cccc(Cn2cccc(C(=O)Nc3ccc4c(c3)OCCO4)c2=O)c1`, the activity change, negative = inhibition is -12.1%.

In the case of `CCCOc1ccc(NC(=O)CC2C(=O)N(c3ccccc3)C(=O)N2Cc2ccco2)cc1` (stereo not given), the activity change, negative = inhibition is 38.3%.

For `O=C(CSc1cn(CC(=O)N2CCOCC2)c2ccccc12)Nc1ccccc1`, the activity change, negative = inhibition is 19.2%.

Consider `Cc1cccc(C(=O)N2CCc3cc(CNC(=O)Cc4ccc(F)cc4)ccc32)c1`, for which the activity change, negative = inhibition was 5.96%.

`COc1ccc(CC(=O)Nc2ccc(-c3nc4ccccc4s3)c(C)c2)cc1`: the activity change, negative = inhibition is 52.5%.

With `Cc1ccc(S(=O)(=O)c2c(Nc3cccc(Cl)c3)sc(C(=O)c3ccc4c(c3)OCO4)c2N)cc1`, the activity change, negative = inhibition was 9.79%.

For the compound `CCOC(=O)C1=NN(c2ccc(Cl)cc2)/C(=C/C2=NCCc3cc(OC)c(OC)cc32)S1`, the activity change, negative = inhibition was 27.1%.

Turning to `COc1ccc(NC(=O)c2sc3nc(-c4cc5cccc(OC)c5oc4=O)[nH]c(=O)c3c2C)cc1`, the activity change, negative = inhibition was -14.2%.

`CCN(CC)S(=O)(=O)c1cccc(NC(=O)c2ccc(S(=O)(=O)N3CCCC3)cc2)c1`: the activity change, negative = inhibition is -65.5% (active).

For `CC(=O)Nc1ccc(NC(=O)CSc2nnc(C3CC3)n2-c2ccccc2)cc1`, the activity change, negative = inhibition was 0%.

On to `CCOC(=O)C1CCCN(C(=O)c2sc3nc(C)nc(N4CCOCC4)c3c2C)C1` (stereo not given), for which the activity change, negative = inhibition was -14%.

As for `COc1ccc(-c2nc3ccc(C(=O)NCc4ccc(C)cc4)cc3nc2-c2ccc(OC)cc2)cc1`, the activity change, negative = inhibition was 13.2%.

Turning to `CSc1ncnc2c1ncn2CCCNCc1ccco1`, the activity change, negative = inhibition was 11.8%.

For the compound `CCOC(=O)NN1C(=O)c2ccccc2NC1c1cccc(O)c1` (stereo not given), the activity change, negative = inhibition was -96.9% (active).

Turning to `O=C(Nc1ccc2ccccc2c1)/C(=C/c1cccc(Br)c1)NC(=O)c1ccco1`, the activity change, negative = inhibition was -64.4% (active).

On to `Cc1ccc(OCC(=O)Nc2cccc3c2CCCC3)cc1C`, for which the activity change, negative = inhibition was -12.3%.

Regarding `CC1(C)CC2CC(C)(CN2c2ncnc3ccc(Br)cc23)C1` (stereo not given), the activity change, negative = inhibition was -62.4% (active).

For the compound `Cc1cc(C)n2nc(C(=O)Oc3ccc4c(c3)OCO4)nc2n1`, the activity change, negative = inhibition is 12.7%.

For `O=C(CCC(=O)N/N=C/c1ccc(Br)o1)N/N=C/c1ccc(Br)o1`, the activity change, negative = inhibition is -61.8% (active).

As for `COc1ccc(-c2noc(CSc3nc(C)cc(=O)[nH]3)n2)cc1OC`, the activity change, negative = inhibition is 14.1%.

On to `COc1cc(Cl)ccc1Nc1ncc(C(=O)N2CCN(c3ccccc3OC)CC2)c2ccccc12`, for which the activity change, negative = inhibition is 9.53%.

As for `O=C1C=C(c2ccc(Cl)cc2)C(=O)N1Nc1ccccc1`, the activity change, negative = inhibition is -97.6% (active).

With `CCOc1ccc(-n2nc3ccc(NC(=O)c4ccc(OC)c(Cl)c4)cc3n2)cc1`, the activity change, negative = inhibition is 1.85%.

Take `CCOC(=O)c1ccc(NC(=O)C2CC(=O)N(c3ccc(C(C)C)cc3)C2)cc1` (stereo not given): the activity change, negative = inhibition is 46.5%.

Turning to `COc1cccc(CNC(=O)C2CCC(CNS(=O)(=O)c3cccs3)CC2)c1` (stereo not given), the activity change, negative = inhibition was -3.87%.

`Cc1cccc(CC(=O)N2CC(=O)Nc3ccc(F)cc3C2c2ccccc2)c1` (stereo not given): the activity change, negative = inhibition was 12%.

`CC(=O)c1ccc(NC(=O)c2nc3nc(C)cc(C(F)F)n3n2)cc1`: the activity change, negative = inhibition was 19.3%.

Regarding `Cc1c(CC(=O)NCC(=O)NCC(=O)O)c(=O)oc2cc3oc4c(c3cc12)CCCC4`, the activity change, negative = inhibition was -60.9% (active).

As for `O=C(C1CC(=O)N(c2ccc(Br)cc2)C1)N1CCCC1` (stereo not given), the activity change, negative = inhibition was -23.4%.

`CCOC(=O)c1ccc(NC(=O)c2ncn(-c3ccccc3)n2)cc1`: the activity change, negative = inhibition is 43.5%.

For the compound `CCc1ccc(CN(Cc2ccco2)C(=O)COc2ccc(Cl)c(C)c2)cc1`, the activity change, negative = inhibition was -9.02%.

Consider `CCOc1ccc(Br)cc1S(=O)(=O)N1CCC(C(=O)O)CC1`, for which the activity change, negative = inhibition is -26.6%.

Take `CCOc1ccc(N(CC)S(=O)(=O)N2CCCC(C(=O)NCc3ccc(SC)cc3)C2)cc1` (stereo not given): the activity change, negative = inhibition was -31%.

In the case of `O=C(COC(=O)c1cncc(Br)c1)Nc1ccc(S(=O)(=O)N2CCOCC2)cc1`, the activity change, negative = inhibition is -8.88%.

In the case of `O=C(NC1CCCCCC1)C1CCN(C(=O)c2ccc(Cl)cc2)CC1`, the activity change, negative = inhibition is -37.2%.

For `O=C(NCc1ccccc1)C1CCN(S(=O)(=O)c2ccc3[nH]c(=O)ccc3c2)CC1`, the activity change, negative = inhibition was 23%.

As for `CCc1cccc(NC(=O)CN(c2ccc(C)c(C)c2)S(=O)(=O)c2ccsc2C(=O)OC)c1`, the activity change, negative = inhibition is 7.64%.

For the compound `CC(=O)N1c2ccccc2CC1C(=O)N1CCN(c2ccc(F)cc2)CC1` (stereo not given), the activity change, negative = inhibition was 16.1%.

For the compound `CC(C)c1ccc(Cn2c(COc3ccccc3)nc3ccccc32)cc1`, the activity change, negative = inhibition was 57.2%.

Consider `CC(C)(C)OC(=O)N1CCC(c2c(C(=O)N3CCN(c4cccc(Cl)c4)CC3)cnn2-c2cccc(Cl)c2)CC1`, for which the activity change, negative = inhibition is 26.6%.

Consider `O=C(c1cccc(C(=O)N2CCN(c3ccc(F)cc3)CC2)c1)N1CCN(c2ccc(F)cc2)CC1`, for which the activity change, negative = inhibition was -88.8% (active).

On to `CN1CCN(/N=C/c2c[nH]c3ccccc23)CC1`, for which the activity change, negative = inhibition was 41%.

In the case of `COc1ccccc1Nc1nc(N)nc(CSC(=S)N2CCOCC2)n1`, the activity change, negative = inhibition is 37.2%.

Take `COc1ccc(-c2nn3c(-c4ccc(OC)cc4)nnc3c3ccccc23)cc1`: the activity change, negative = inhibition is 7.26%.

Take `FC(F)(F)c1cccc(-c2cnc3ccccc3n2)c1`: the activity change, negative = inhibition is 32.3%.

Consider `Cc1ccc(-c2nn(CCC(=O)Nc3ccc(OC(F)(F)F)cc3)c(=O)c3ccccc23)cc1`, for which the activity change, negative = inhibition is 0.866%.

Regarding `COc1cccc(Nc2nc3ccccc3c3nncn23)c1`, the activity change, negative = inhibition was 15%.

Turning to `O=C(CCCN1C(=O)/C(=C/c2cccs2)SC1=S)Nc1ccc(O)cc1`, the activity change, negative = inhibition was -92.8% (active).

With `CCc1ccc(CNCc2c(C(=O)O)n(Cc3ccc(F)cc3Cl)c3cc(OC)ccc23)cc1`, the activity change, negative = inhibition is 15.2%.

Regarding `COc1ccccc1NC(=O)C1=C(C)Nc2nc(SCC(=O)c3ccc(C)cc3)nn2C1c1ccccc1C` (stereo not given), the activity change, negative = inhibition is -1.97%.

For `O=C1c2cccc3c([N+](=O)[O-])ccc(c23)C(=O)N1CC1CCCO1` (stereo not given), the activity change, negative = inhibition was -82.1% (active).

`CC[C@]1(O)C[C@@H]2CN(CCc3c([nH]c4ccccc34)[C@@](C(=O)OC)(c3cc4c(cc3OC)N(C)[C@H]3[C@@](O)(C(=O)OC)[C@H](OC(C)=O)[C@]5(CC)C=CCN6CC[C@]43[C@@H]65)C2)C1`: the activity change, negative = inhibition is -99.7% (active).

Turning to `CCOC(=O)C1(Cc2cccc(OC)c2)CCN(C(C)CC(C)(C)O)CC1` (stereo not given), the activity change, negative = inhibition was 14%.

`COc1ccccc1Nc1nc(N)nc(N)c1S(=O)(=O)c1ccccc1`: the activity change, negative = inhibition is 21.5%.

On to `Cc1ccc(C)c(NC(=O)Cn2ccn(-c3ccc(F)cc3)c(=O)c2=O)c1`, for which the activity change, negative = inhibition was -35.9%.

Regarding `Cc1c(-c2cccc(NC(=O)C(C)(C)C)c2)nc2ncccn12`, the activity change, negative = inhibition is -37.8%.

Regarding `CCc1ccccc1N(C)C(=O)C1CCCN(c2ncnc3onc(-c4ccc(F)cc4)c23)C1` (stereo not given), the activity change, negative = inhibition was 6.75%.

Consider `O=C(N/N=C/c1cccc2cccnc12)[C@H]1C[C@@H]1c1ccccc1`, for which the activity change, negative = inhibition is 20.4%.

Take `Cc1ccccc1CSCCNC(=O)c1ccc(Cl)c(S(=O)(=O)N2CCOCC2)c1`: the activity change, negative = inhibition is -33.1%.

On to `O=C(CN1C(=O)COc2ccc(S(=O)(=O)N3CCCCCC3)cc21)N1CCN(c2cccc(C(F)(F)F)c2)CC1`, for which the activity change, negative = inhibition is -23.3%.

With `COc1ccc(N2CCN(C(=O)c3c(C)oc4nc(C)nc(N5CCCC5)c34)CC2)cc1`, the activity change, negative = inhibition was 18.7%.

Turning to `CCCN(c1ccc(C)cc1)c1nc(=O)c2cccnc2s1`, the activity change, negative = inhibition is -20.6%.

As to `C=CCNC(=S)NNC(=O)c1ccc(Br)o1`, the activity change, negative = inhibition is -7.15%.

Regarding `Cc1c(C(=O)NCc2ccccc2)cnn1-c1ccccc1`, the activity change, negative = inhibition is -15.9%.

Take `O=[N+]([O-])c1ccc2nc(-c3ccccn3)[nH]c2c1`: the activity change, negative = inhibition was -79.3% (active).

In the case of `Cc1cccc(NS(=O)(=O)c2cc(Cl)ccc2Cl)n1`, the activity change, negative = inhibition is -15.4%.

Take `CCOc1cc(-c2cc(-c3ccc(NC(C)=O)cc3)nc(N)c2C#N)ccc1O`: the activity change, negative = inhibition was -70.4% (active).

With `CCn1c2c(c(=O)n3ncc(C(=O)N4CCN(c5ccccc5)CC4)c13)CN(Cc1ccc(OC)cc1)CC2`, the activity change, negative = inhibition was 17.6%.

For the compound `Cc1ccc(C(=O)N/N=C\c2cc(Br)c(Br)o2)cn1`, the activity change, negative = inhibition is -32.6%.

For `CC(C)(C)C1CCc2c(sc(NC(=O)c3ccccc3F)c2C(=O)N2CCCCC2)C1` (stereo not given), the activity change, negative = inhibition was -1.57%.

Regarding `COc1ccc(CCNC(=O)CCc2cn(C)c3ccccc23)c(OC)c1`, the activity change, negative = inhibition is -11%.

Turning to `Cc1ccc(-c2nc3cccc(C)n3c2Nc2ccc3c(c2)OCCO3)cc1`, the activity change, negative = inhibition is 76%.

Regarding `CSc1nnc(NC(=O)c2nc(S(=O)(=O)Cc3ccc(C)cc3)ncc2Cl)s1`, the activity change, negative = inhibition is -102% (active).

For the compound `COc1ccc(CCNC(=O)C(=O)NCC(c2ccco2)S(=O)(=O)c2cccs2)cc1OC` (stereo not given), the activity change, negative = inhibition is 0.563%.

Turning to `COc1ccc2ncc3c(-c4ccc(C)c(C)c4)nn(CC(=O)NC4CCCC4)c3c2c1`, the activity change, negative = inhibition was 14.2%.

`CC(C)[C@@H](C(=O)OCC(=O)c1ccc2c(c1)NC(=O)CO2)N1C(=O)c2ccccc2C1=O`: the activity change, negative = inhibition was 43.1%.

As to `COc1cccc(CN2CCc3nc(SCC(=O)Nc4ccccc4)[nH]c(=O)c3C2)c1`, the activity change, negative = inhibition is 4.11%.

Consider `Cn1nccc1NS(=O)(=O)c1ccc(F)cc1`, for which the activity change, negative = inhibition is 19.9%.

Take `C#CCOc1ccc(C2CC(=O)Nc3c2c(C)nn3-c2nc(C)cc(C)n2)cc1` (stereo not given): the activity change, negative = inhibition is -10.8%.

On to `CCn1c(NCCc2ccc(OC)c(OC)c2)nc2c1c(=O)n(C)c(=O)n2C`, for which the activity change, negative = inhibition was -71.3% (active).
